Data as given in PubChem BioAssay AID624098 (National Center for Advancing Translational Sciences (NCATS), 2012).
Records with an inconclusive call do not appear. Calls of active or inactive are those of the source.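 The calls were made as follows: active = immobility above 50% at 10 µM after 1 hour; inconclusive = immobility from 15% to 50% at 1 hour; inactive = immobility below 15%.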

test: Assay for General Anesthetic Phenotype in Xenopus Tadpoles; conditions: startle-response immobility, 1 h, at 10 µM, stronger effect = higher value
Source text: Anesthetic development has remained a largely empirical process. There are growing concerns about the cognitive effects of known general anesthetics and acceleration of the onset of neurodegenerative disease. The compounds' toxicity and multiple specific binding targets in the mammalian brain [4] has made them less attractive as drug leads. This assay was designed for the in vivo follow-up testing of compounds in tadpoles. References: [1] S.L. Bianchi, T. Tran, C. Liu, S. Lin, Y. Li, J.M. Keller, R.G. Eckenhoff, and M.F. Eckenhoff, Brain and behavior changes in 12-month-old Tg2576 and nontransgenic mice exposed to anesthetics. Neurobiol Aging 29 (2008) 1002-10. Z. Xie, Y. Dong, U. Maeda, R.D. Moir, W. Xia, D.J. Culley, G. Crosby, and R.E. Tanzi, The inhalation anesthetic isoflurane induces a vicious cycle of apoptosis and amyloid beta-protein accumulation. J Neurosci 27 (2007) 1247-54. P. Honegger, and J.M. Matthieu, Selective toxicity of the general anesthetic propofol for GABAergic neurons in rat brain cell cultures. J Neurosci Res 45 (1996) 631-6. M.F. Eckenhoff, K. Chan, and R.G. Eckenhoff, Multiple specific binding targets for inhaled anesthetics in the mammalian brain. J Pharmacol Exp Ther 300 (2002) 172-9. C.A. Butts, J. Xi, G. Brannigan, A.A. Saad, S.P. Venkatachalan, R.A. Pearce, M.L. Klein, R.G. Eckenhoff, and I.J. Dmochowski, Identification of a fluorescent general anesthetic, 1-aminoanthracene. Proc Natl Acad Sci U S A 106 (2009) 6501-6. W.A. Lea, J. Xi, A. Jadhav, L. Lu, C.P. Austin, A. Simeonov, and R.G. Eckenhoff, A high-throughput approach for identification of novel general anesthetics. PLoS One 4 (2009) e7150.
Pre-limb bud Xenopus tadpoles were obtained in large batches from Nasco, Inc. Batches of 10 tadpoles were placed in 20 mm Petri dishes with approximately 20 ml of pond water ("pond water" is approximately a 20-fold dilution of Ringers saline solution). Compounds were added to the pond water from DMSO stock to obtain 100, 10 and 1 microM concentrations. Tadpoles were then incubated with these solutions for 1 hour, and then scored for "anesthesia". Anesthesia in this case is lack of movement in response to a sharp tap on the Petri dish lid, i.e., a lack of startle response. This correlates well to the loss of righting reflex in rodents and the loss of consciousness in humans. The pond water is then changed, and the return of a startle response is monitored for 24 hours. Immobility at 24 hours is considered death.

SMILES	immobility
CCCCc1ccc(-c2ccc(=O)n(CC(=O)NCCc3ccccc3)n2)cc1	5% (inactive)
O=C(Cn1nc(-c2ccc(F)cc2)ccc1=O)NCCc1ccccc1	5% (inactive)
Cc1ccc(-c2ccc(=O)n(CC(=O)NCCc3ccccc3)n2)cc1	90% (active)

same assay, conditions: startle-response immobility, 1 h, measured here: 24 h immobility, toxicity/death, at 10 µM

SMILES	immobility [%]
CCCCc1ccc(-c2ccc(=O)n(CC(=O)NCCc3ccccc3)n2)cc1	5
O=C(Cn1nc(-c2ccc(F)cc2)ccc1=O)NCCc1ccccc1	0
Cc1ccc(-c2ccc(=O)n(CC(=O)NCCc3ccccc3)n2)cc1	0
